Experimental data reported in PubChem BioAssay (NCI).
The panel holds about 83,000 compounds, 20% with a hit somewhere; the sample as a whole holds those more often.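 Activity criterion: percent growth below 10, measured after cells in 96-well plates were exposed to a single compound concentration for 48 hours.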 A number with no mark means an inactive call. Calls of active or inactive are those of the source.

Legend:
Assay in all cases: NCI-60 one-dose screen, 48 h (100 = growth as untreated, 0 = no growth, -100 = all killed)
Settings in all cases: 10 µM
[1] = test system: DU-145 prostate
[2] = test system: K-562 leukemia
[3] = test system: MALME-3M melanoma
[4] = test system: MDA-MB-231 breast
[5] = test system: RXF 393 renal
[6] = test system: SF-268 CNS
[7] = test system: SF-295 CNS
[8] = test system: SF-539 CNS
[9] = test system: UACC-257 melanoma
[10] = test system: M14 melanoma
[11] = test system: HCT-15 colon
[12] = test system: HT29 colon
[13] = test system: SNB-75 CNS
[14] = test system: SNB-19 CNS
[15] = test system: U251 CNS
[16] = test system: SK-MEL-5 melanoma
[17] = test system: UACC-62 melanoma
[18] = test system: LOX IMVI melanoma
[19] = test system: SK-MEL-28 melanoma
[20] = test system: PC-3 prostate

Row | SMILES | growth [1] | growth [2] | growth [3] | growth [4] | growth [5] | growth [6] | growth [7] | growth [8] | growth [9] | growth [10] | growth [11] | growth [12] | growth [13] | growth [14] | growth [15] | growth [16] | growth [17] | growth [18] | growth [19] | growth [20]
1 | Nc1c(C(=O)NC2CCCCC2)sc2nc3c(cc12)C(=O)CCC3 | 102% | 88.4% | 139% | 101% | 92.1% | 109% | 88.8% | 107% | 88.1% | 103% | 85.8% | 110% | 95% | 97.2% | 93.6% | 95% | 91% | 103% | 94.8% | –
2 | Cc1c(C(=O)N[C@H](CO)Cc2ccccc2)[nH]c2ccc(Cl)cc2c1=O | 110% | 95.5% | 104% | 115% | 122% | 104% | 98.2% | 98.9% | 108% | 98.2% | 100% | 90.1% | 99.9% | 106% | 92.7% | – | 92.9% | 97.9% | 114% | 97.6%
3 | CCc1nn2c(-c3cc(OC)c(OC)c(OC)c3)c(-c3cc(OC)c(OC)c(OC)c3)nc2s1 | 88.1% | 85.7% | 47.5% | 58.9% | 38.8% | 45.9% | 61.4% | 59.6% | 108% | 89.5% | 77.9% | 69.6% | -25.6% (active) | 61.9% | 58.1% | 89.7% | 63.1% | 85.1% | 85.8% | –
4 | NC1CCC(Nc2nc(NCc3ccc(-c4ccccc4O)nc3)c3ncn(C4CCCC4)c3n2)CC1 (stereo not drawn) | -4.56% (active) | -41.2% (active) | -76.1% (active) | -22% (active) | -67.4% (active) | -25.8% (active) | -14.4% (active) | -81% (active) | -68.6% (active) | -81.5% (active) | -4.18% (active) | -22.5% (active) | -70.1% (active) | 8.53% (active) | -23% (active) | – | -55% (active) | -82.8% (active) | -58.9% (active) | -3.87% (active)
5 | CCCCOCCOCCOCc1cc2c(cc1Br)OCO2 | 107% | 94.7% | 94.8% | 97.1% | 108% | 103% | 100% | 92.5% | 101% | 110% | 97.1% | 92.6% | 99.7% | 106% | 94.9% | 97.8% | 89.9% | 106% | 106% | –
6 | CCCN(CCC)CCCNC(=O)c1cc2c(-c3ccc(OC)c(OC)c3)nn(C)c2s1 | 13% | 6.33% (active) | 27.6% | 21.8% | -2.45% (active) | 14.5% | 35% | 10.9% | 7.46% (active) | 9.55% (active) | 24.7% | 56.5% | 22.7% | 35% | 9.87% (active) | – | 14.1% | 10.2% | 37.6% | 16.1%
7 | Nc1ncncc1-c1ccc(F)cc1 | 115% | 109% | 112% | 127% | 109% | 112% | 100% | 95.6% | 118% | 107% | 103% | 113% | 85.3% | 106% | – | 104% | 107% | 98.7% | 115% | 103%
8 | COC(=O)c1cnc2c(c1)Oc1ccc(Cl)cc1-c1cc(C)nn1-2 | 79.6% | 95.8% | 94.8% | 35% | 89.8% | 78.9% | 92.3% | 46.1% | 107% | 95.3% | 87.3% | 82.5% | 91.7% | 62% | 50.4% | 88.1% | 74.7% | 60.2% | 96.4% | –
9 | CN(C)c1ccc2c(c1)OC(N)=C(C#N)C2c1ccc2c(c1)CCO2 (stereo not drawn) | 26.7% | 17% | 87.5% | 21.7% | 23.5% | 47.7% | -3.28% (active) | -0.663% (active) | 58% | 10% | 18% | 9% (active) | 40.8% | 31.4% | 21.7% | 10.3% | 34.8% | 29% | 57.6% | –
10 | CCCCCCCCCCN=C(c1ccc(N(C)C)cc1)c1ccc(N(C)C)cc1 | 28.5% | 10.1% | 62% | 49.5% | 3.59% (active) | 57.5% | 14% | 10.9% | 28.3% | -18% (active) | 12.9% | 9.42% (active) | 33.1% | 31.8% | 21.3% | 0.192% (active) | 31.7% | 42.1% | 59.7% | –
11 | COc1ccc(C2C=C(c3ccc(Cl)c(Cl)c3)N=C3SC(C)=CN32)cc1 (stereo not drawn) | 100% | 83.2% | 90.2% | 101% | 83% | 97.2% | 87.3% | 95.7% | 109% | 97.3% | 85.5% | 71.1% | 89.8% | 96.6% | 84.2% | 93.6% | 92.1% | 83.4% | 104% | –
12 | CC(C)(C)c1ccc(OCCCCCCN2CCNCC2)cc1 | 86.2% | 0.864% (active) | 60.6% | 36.4% | 46.2% | 78.2% | 57.7% | 68.9% | 93.6% | 22.6% | 6.25% (active) | 25% | 53.7% | 66.2% | 30.7% | – | -32.2% (active) | -16.7% (active) | 59.1% | 39.6%
13 | NC1CCC(Nc2nc(NCc3cc(Cl)ccc3O)c3ncn(C4CCCC4)c3n2)CC1 (stereo not drawn) | 0.994% (active) | -23.3% (active) | -65.5% (active) | -16.7% (active) | -58.9% (active) | -23.1% (active) | -5.72% (active) | -62.4% (active) | -58.9% (active) | -71.6% (active) | -10.1% (active) | -16.9% (active) | -85.8% (active) | 9.87% (active) | -22.8% (active) | -93.7% (active) | – | -73.7% (active) | -44.7% (active) | –
14 | CC(C)=C1CCC(C)C/C1=N\N=C(N)N (stereo not drawn) | 105% | 97.9% | 100% | 113% | 107% | 99.2% | 98.4% | 104% | 93.5% | 102% | 99.7% | 102% | 97.7% | 97.5% | 96.5% | – | 103% | 93.9% | 109% | 87.9%
15 | Fc1ccc(-c2cc(C(Cl)Cl)no2)cc1 | 100% | 128% | 93.3% | 95.1% | 103% | 100% | 97.1% | 106% | 120% | 89.3% | 96.9% | 114% | 72.4% | 94.7% | 108% | 94.3% | 92.8% | 101% | 109% | –
16 | O=C(Nc1cccc(Cl)c1)Nc1cc2ncncc2cc1OCc1cccc(F)c1 | 18.9% | 8.22% (active) | 10.8% | 27.2% | 31.5% | 26.6% | 7.22% (active) | 36% | -34.2% (active) | -18.2% (active) | 0.775% (active) | 0.74% (active) | 21.1% | 22.9% | 6.99% (active) | -88.5% (active) | -18.4% (active) | 21.4% | 20.9% | –
